For 16 compounds, inhibition results are on record in PubChem BioAssay.

Experiment [1] deals with Nuclear receptor coactivator 3 (Homo sapiens) (UniProt Q9Y6Q9). In words: NCOA3 GAL4-fusion reporter inhibition – cell-based, luminescence, quadruplicate, confirmation (AID 588792;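 active means mean inhibition over 43.08%, the solvent-only control mean plus 3 SD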;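 further: 0% = DMSO treated cells and 100% = gossypol at 36 µM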). The settings on record: HEK293 GAL4-SRC3 luciferase reporter, at 3.6 µM, active compounds read high. On the technique in general: In a reporter assay the amount or activity of a reporter protein is the signal.
Chain of Nuclear receptor coactivator 3 (Homo sapiens) (Q9Y6Q9 whole entry, looked up, the tested form may be a part): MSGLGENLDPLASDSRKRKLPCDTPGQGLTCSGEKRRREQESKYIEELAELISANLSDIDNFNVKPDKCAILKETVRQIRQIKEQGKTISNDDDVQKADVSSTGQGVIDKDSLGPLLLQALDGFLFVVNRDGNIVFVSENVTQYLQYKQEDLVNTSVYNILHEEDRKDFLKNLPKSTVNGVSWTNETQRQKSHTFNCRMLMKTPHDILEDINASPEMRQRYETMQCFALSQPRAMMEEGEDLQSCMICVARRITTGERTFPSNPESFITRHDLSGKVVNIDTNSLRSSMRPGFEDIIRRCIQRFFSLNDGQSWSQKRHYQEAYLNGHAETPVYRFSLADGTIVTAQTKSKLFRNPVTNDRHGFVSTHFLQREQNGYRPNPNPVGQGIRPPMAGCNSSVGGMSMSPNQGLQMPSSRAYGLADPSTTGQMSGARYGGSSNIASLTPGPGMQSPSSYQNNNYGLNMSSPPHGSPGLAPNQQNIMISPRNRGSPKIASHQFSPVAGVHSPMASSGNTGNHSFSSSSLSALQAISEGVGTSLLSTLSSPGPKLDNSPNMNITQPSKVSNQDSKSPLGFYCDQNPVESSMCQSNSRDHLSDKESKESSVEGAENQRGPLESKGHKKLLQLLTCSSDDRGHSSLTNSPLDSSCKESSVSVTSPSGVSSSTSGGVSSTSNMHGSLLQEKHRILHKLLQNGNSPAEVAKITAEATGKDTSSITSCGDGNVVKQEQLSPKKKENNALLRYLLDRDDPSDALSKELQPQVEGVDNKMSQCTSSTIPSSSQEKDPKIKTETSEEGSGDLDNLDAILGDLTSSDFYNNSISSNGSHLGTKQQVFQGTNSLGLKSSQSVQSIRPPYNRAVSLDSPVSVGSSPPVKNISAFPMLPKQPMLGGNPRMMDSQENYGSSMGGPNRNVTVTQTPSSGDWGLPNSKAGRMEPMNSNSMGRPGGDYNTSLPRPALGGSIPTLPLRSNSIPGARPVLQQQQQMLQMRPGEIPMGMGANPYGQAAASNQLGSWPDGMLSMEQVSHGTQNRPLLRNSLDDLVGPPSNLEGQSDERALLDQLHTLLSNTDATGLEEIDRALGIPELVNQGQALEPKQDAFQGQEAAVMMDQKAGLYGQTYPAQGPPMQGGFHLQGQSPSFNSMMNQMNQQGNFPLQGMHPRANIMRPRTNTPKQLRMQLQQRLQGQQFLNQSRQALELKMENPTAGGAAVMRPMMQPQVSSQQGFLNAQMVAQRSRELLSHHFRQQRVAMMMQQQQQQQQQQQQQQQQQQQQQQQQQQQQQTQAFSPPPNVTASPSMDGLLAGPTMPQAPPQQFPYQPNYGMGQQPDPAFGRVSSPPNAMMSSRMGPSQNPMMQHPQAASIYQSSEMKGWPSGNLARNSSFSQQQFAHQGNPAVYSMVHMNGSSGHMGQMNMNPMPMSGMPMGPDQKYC

For experiment [2], the system named is transactivating tegument protein VP16 (Human herpesvirus 1), Gal4-VP16 luciferase reporter. In words: repression of VP16-driven luciferase reporter – cell-based, luminescence, high throughput, counter-screen for SRC3 inhibitor project (AID 588794; in the data active means inhibition above about 30%). To be noted: mammalian cells, at 3.6 µM, active compounds read high.
Experiment [3] addresses Nuclear receptor coactivator 1 (Homo sapiens) (UniProt Q15788). In words: NCOA1 GAL4-fusion reporter inhibition – cell-based, luminescence, quadruplicate, confirmation (AID 588820;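 active means mean inhibition above 46.68%, the untreated control wells mean plus 3 SD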;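 further: 0% = DMSO wells and 100% = gossypol 36 µM treated wells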). To be noted: HEK293 GAL4-SRC1 luciferase reporter, at 3.6 µM, active compounds read high.
The nature of experiment [4]: repression of VP16-driven luciferase reporter – cell-based, luminescence, high throughput, counter-screen for SRC1 inhibitor project (AID 588824). To be noted: cell-based VP16 transactivation luciferase luminescence; at 3.6 µM; active compounds read high.
A short description of experiment [5]: StAR promoter reporter inhibitors, counter-screen for LRH-1 inverse agonist project, cell-based, luminescence, high throughput (AID 651611; in the data active means inhibition above about 28%). To be noted: StAR promoter luciferase reporter counterscreen, at 3.6 µM, active compounds read high.
The target of experiment [6] is Nuclear receptor subfamily 5 group A member 2 (Homo sapiens) (UniProt O00482). Briefly: NR5A2 activity suppression in reporter cells – cell-based, luminescence, confirmation (AID 651613; in the data active means inhibition above about 42%;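 further: HEK293T cells co-transfected with LRH-1 and StAR promoter luciferase reporter; 0% = vehicle wells and 100% = parental cells lacking receptor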). The settings on record: cell-based LRH-1 luciferase reporter, inverse agonism; at 3.6 µM; active compounds read high.
Chain of Nuclear receptor subfamily 5 group A member 2 (Homo sapiens) (O00482 whole entry, looked up): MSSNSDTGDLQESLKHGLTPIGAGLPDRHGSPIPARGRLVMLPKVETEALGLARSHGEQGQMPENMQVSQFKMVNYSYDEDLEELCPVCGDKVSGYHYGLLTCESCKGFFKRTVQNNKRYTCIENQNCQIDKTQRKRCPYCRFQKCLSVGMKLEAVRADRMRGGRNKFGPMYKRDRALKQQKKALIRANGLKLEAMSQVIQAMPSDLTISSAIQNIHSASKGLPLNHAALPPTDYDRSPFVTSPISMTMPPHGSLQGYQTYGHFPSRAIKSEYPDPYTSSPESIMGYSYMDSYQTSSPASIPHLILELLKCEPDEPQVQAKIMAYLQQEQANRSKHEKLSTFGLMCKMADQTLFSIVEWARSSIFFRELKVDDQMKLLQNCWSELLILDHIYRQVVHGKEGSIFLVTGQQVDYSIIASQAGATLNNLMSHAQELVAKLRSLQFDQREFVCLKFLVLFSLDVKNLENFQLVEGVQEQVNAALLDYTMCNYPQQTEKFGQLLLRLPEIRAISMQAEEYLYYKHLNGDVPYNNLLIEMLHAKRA
In experiment [7] the target is Steroidogenic factor 1 (Homo sapiens) (UniProt Q13285). In words: inverse agonism at SF1 nuclear receptor – cell-based, luminescence, high throughput, counter-screen for LRH-1 inverse agonist project (AID 651614; in the data active means inhibition above about 44%;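 further: cells cotransfected with StAR promoter reporter and SF1 expression vector; 0% = vehicle on cells with receptor and 100% = vehicle on cells lacking receptor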). The settings on record: cell-based SF1 luciferase reporter, at 3.6 µM, active compounds read high. A general note: Counterscreens check selectivity or assay interference.

Experiment [8] is described as follows: compounds suppressing VP16-driven luciferase signal – cell-based, luminescence, high throughput, counter-screen for LRH-1 inverse agonist project (AID 651615; in the data active means inhibition above about 33%). To be noted: Gal4-VP16 luciferase reporter cells, at 3.6 µM, active compounds read high.
For experiment [9], the system named is transactivating tegument protein VP16 (Human herpesvirus 1). In words: compounds suppressing VP16-driven luciferase signal – cell-based, luminescence, single concentration, counter-screen for SRC2 inhibitor project (AID 652007; in the data active means inhibition above about 36%). To be noted: cell-based VP16 transactivation luciferase reporter, at 8.9 µM, active compounds read high.
For experiment [10], the target named is Nuclear receptor coactivator 2 (Homo sapiens) (UniProt Q15596). Briefly: inhibition of GAL4-SRC2 driven luciferase expression – cell-based, luminescence, HEK293, triplicate, confirmation (AID 652008;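 active means mean inhibition above 46.5%, the solvent-only control mean plus 3 SD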;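 further: 0% = DMSO-treated cells and 100% = Gossypol at 36 µM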). The settings on record: HEK293 GAL4-SRC2 luciferase reporter, at 8.9 µM, active compounds read high.
Chain of Nuclear receptor coactivator 2 (Homo sapiens) (Q15596 whole entry, looked up, the tested form may be a part): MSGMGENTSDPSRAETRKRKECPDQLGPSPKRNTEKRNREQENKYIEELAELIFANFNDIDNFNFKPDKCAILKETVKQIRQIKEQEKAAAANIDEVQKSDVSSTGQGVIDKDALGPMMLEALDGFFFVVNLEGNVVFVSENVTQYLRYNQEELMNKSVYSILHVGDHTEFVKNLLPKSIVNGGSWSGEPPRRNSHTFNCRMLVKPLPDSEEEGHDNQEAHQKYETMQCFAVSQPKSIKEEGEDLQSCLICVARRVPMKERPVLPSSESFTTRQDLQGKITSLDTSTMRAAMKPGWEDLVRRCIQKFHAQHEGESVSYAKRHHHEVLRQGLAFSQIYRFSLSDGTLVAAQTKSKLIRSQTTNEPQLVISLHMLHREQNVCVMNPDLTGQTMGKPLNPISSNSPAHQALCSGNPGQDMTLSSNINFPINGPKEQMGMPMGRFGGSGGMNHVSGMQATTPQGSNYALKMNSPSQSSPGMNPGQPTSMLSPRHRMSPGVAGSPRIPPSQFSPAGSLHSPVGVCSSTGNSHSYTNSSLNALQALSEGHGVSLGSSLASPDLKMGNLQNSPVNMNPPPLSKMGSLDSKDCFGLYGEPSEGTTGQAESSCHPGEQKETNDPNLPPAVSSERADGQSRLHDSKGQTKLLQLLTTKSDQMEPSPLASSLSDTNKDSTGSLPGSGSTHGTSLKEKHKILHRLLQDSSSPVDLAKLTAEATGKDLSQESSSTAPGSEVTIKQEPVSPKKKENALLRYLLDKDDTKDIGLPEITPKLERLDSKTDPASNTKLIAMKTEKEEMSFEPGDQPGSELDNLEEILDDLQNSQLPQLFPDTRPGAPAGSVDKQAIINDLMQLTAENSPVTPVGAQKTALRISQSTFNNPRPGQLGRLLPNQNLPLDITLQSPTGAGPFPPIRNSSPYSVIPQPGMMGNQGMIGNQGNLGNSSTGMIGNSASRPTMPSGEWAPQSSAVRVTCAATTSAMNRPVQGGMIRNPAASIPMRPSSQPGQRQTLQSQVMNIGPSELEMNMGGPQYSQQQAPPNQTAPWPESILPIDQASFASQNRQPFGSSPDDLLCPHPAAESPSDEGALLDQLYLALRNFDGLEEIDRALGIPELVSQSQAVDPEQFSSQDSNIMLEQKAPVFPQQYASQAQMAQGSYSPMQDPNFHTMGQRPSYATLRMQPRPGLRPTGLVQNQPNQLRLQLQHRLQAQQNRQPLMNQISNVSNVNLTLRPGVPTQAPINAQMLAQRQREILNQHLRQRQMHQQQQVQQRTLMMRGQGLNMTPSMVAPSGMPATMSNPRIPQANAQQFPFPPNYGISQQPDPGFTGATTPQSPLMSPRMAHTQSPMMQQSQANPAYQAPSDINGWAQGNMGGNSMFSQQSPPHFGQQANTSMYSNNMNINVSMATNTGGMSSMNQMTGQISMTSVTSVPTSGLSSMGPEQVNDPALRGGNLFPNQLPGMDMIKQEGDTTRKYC

A number with no mark means an inactive call. Activity calls are given as the source filed them. Unless noted, no stated cut-off is given here; in the data, active means inhibition above about 25%; inactive means the rest.

Chain of Nuclear receptor coactivator 1 (Homo sapiens) (Q15788 whole entry, looked up, the tested form may be a part): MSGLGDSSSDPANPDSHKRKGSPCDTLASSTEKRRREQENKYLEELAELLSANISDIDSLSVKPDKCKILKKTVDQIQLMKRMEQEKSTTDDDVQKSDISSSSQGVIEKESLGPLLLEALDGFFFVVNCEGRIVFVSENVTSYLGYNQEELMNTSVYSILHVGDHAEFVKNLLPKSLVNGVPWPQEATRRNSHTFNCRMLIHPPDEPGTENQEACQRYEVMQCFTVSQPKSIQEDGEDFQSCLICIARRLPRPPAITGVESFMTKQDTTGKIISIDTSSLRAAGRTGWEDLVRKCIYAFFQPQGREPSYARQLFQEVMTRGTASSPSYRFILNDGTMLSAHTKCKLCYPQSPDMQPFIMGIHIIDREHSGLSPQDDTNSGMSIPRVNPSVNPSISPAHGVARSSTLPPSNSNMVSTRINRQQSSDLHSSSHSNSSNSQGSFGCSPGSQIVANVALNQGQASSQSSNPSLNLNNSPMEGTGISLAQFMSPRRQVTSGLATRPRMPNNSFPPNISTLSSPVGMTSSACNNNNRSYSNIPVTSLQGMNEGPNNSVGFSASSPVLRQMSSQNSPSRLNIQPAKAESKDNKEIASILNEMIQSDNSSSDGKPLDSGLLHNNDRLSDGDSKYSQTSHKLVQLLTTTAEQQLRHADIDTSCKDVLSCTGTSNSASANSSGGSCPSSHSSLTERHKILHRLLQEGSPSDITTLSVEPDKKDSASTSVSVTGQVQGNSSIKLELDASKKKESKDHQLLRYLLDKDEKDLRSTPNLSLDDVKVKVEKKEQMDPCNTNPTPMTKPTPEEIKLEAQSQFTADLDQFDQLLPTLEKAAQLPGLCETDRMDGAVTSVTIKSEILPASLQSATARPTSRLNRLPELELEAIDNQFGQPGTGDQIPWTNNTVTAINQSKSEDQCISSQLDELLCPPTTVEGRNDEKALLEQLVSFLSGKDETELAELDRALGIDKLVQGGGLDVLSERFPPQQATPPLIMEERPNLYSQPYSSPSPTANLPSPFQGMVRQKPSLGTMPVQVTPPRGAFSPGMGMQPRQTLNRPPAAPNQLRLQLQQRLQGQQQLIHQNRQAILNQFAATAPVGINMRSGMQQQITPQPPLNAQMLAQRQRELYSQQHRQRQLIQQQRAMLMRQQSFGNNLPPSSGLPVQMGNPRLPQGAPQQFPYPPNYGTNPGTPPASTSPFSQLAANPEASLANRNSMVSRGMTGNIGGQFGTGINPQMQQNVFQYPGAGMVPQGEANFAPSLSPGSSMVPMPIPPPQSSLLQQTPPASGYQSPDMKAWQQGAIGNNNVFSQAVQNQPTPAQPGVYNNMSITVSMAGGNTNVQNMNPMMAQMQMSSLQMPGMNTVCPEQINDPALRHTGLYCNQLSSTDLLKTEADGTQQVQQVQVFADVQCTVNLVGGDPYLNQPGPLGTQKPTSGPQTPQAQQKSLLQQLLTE

Regarding `O=C(Nc1nc2ccccc2[nH]1)c1ccccc1F`, the inhibition (commonly the relative decrease from the control value, in per cent) is 27.6% in [1]; 19.6% in experiment [2]; -26.7% in experiment [3]; 11.2% in experiment [4]; -0.87% in experiment [5]; -32.3% in [6]. Besides, the inhibition is 13.5% in [7], -10.4% in experiment [8], 43.9% (active) in experiment [9] and 67.2% (active) in [10].
With `O=[N+]([O-])c1nn(-c2ccc3c(c2)OCCO3)n(O)c1=Nc1ccccc1`, the inhibition is 81% (active) in [1]; -12.3% in experiment [2]; 70.5% (active) in experiment [3]; 16.2% in experiment [4]; 68.9% (active) in experiment [5]; 44.6% (active) in experiment [6]. In addition, the inhibition in [7] is 66.5% (active); in [8], 33.9% (active); in experiment [9], 35.2%; in experiment [10], 91.4% (active).
As to `Cc1ccc(C(=O)N/N=C/c2c(O)ccc3ccccc23)cn1`, the inhibition was 65.9% (active) in [1]; 62.9% (active) in experiment [2]; 58.7% (active) in experiment [3]; 75.4% (active) in experiment [4]; 84.8% (active) in experiment [5]; 102% (active) in experiment [6]. In addition, the inhibition in experiment [7] was 89.9% (active); in experiment [8], 83.8% (active); in experiment [9] it was -4.97%; in experiment [10], 33.4%.
With `COC(=O)c1ccccc1-c1c2ccc(=N)cc-2oc2cc(N)ccc12`, the inhibition is 35% in [1]; 55.2% (active) in [2]; 28.7% in experiment [3]; 48.3% (active) in experiment [4]; 62.2% (active) in experiment [5]; 109% (active) in [6]. The inhibition is 79.1% (active) in experiment [7], 88% (active) in experiment [8], 21.2% in experiment [9] and 3.71% in [10].
For the compound `CC(C)(C)OC(=O)NCCCCCc1cn([C@@H](CO)C(=O)NCCCCCCCCCCC(=O)N2CCN(C(=O)OC(C)(C)C)CC2)nn1`, the inhibition in experiment [1] was 23.4%; in [2] it was 66.8% (active); in [3] it was 0.34%; in experiment [4] it was 71.4% (active); in [5] it was 59.5% (active); in experiment [6], 69.4% (active). For the same compound, the inhibition was 69.9% (active) in [7], 80.6% (active) in experiment [8], 55% (active) in [9] and 48.7% (active) in experiment [10].
Consider `O=C1NC(=S)N/C1=C/c1cccnc1`, for which the inhibition is 39.1% in [1]; 32% (active) in experiment [2]; 44.9% in experiment [3]; 31.8% (active) in experiment [4]; -3.45% in experiment [9]; 43.8% in experiment [10].
On to `COc1ccc2[nH]c3c(c2c1)CC(C)NC3=O` (stereo not drawn), for which the inhibition is 73% (active) in experiment [1]; 49.7% (active) in experiment [2]; 67.3% (active) in experiment [3]; 52.2% (active) in experiment [4]; 14.3% in experiment [9]; 41.6% in [10].
As to `CCOc1cc(CNc2ccc3c(c2)OCCO3)cc(Br)c1OCC`, the inhibition in experiment [1] was 25.4%; in experiment [2], 20.9%; in experiment [3], -11.6%; in experiment [4] it was 20.8%; in [9], -27.7%; in experiment [10], -1.58%.
With `C[C@H]1O[C@@H](O[C@H]2[C@@H](O)C[C@H](O[C@H]3[C@@H](O)C[C@H](O[C@H]4CC[C@@]5(C)[C@H](CC[C@@H]6[C@@H]5C[C@@H](O)[C@]5(C)[C@@H](C7=CC(=O)OC7)CC[C@]65O)C4)O[C@@H]3C)O[C@@H]2C)C[C@H](O)[C@@H]1O`, the inhibition was 96.8% (active) in experiment [1]; 88.6% (active) in [2]; 80.6% (active) in experiment [3]; 87.5% (active) in experiment [4]; 110% (active) in experiment [6]; 97.7% (active) in experiment [7]. Moreover, the inhibition is 70.2% (active) in [9] and 55.2% (active) in experiment [10].
With `CCOc1ccc(/C=C2\SC(=S)N(CCCC(=O)NCCCN3CCOCC3)C2=O)cc1`, the inhibition in [1] is 29.9%; in [2], 10.6%; in [3], 22.1%; in experiment [4] it was 7.63%; in experiment [9] it was 59.8% (active); in experiment [10] it was 90% (active).
Consider `COC(=O)CCNc1ccc2c(c1)OCCO2`, for which the inhibition in experiment [1] is 7.16%; in [2] it was -2.66%; in experiment [3] it was -12.2%; in [4], -15.9%; in experiment [9], -9.29%; in experiment [10], 39.5%.
Turning to `CCOC(=O)NNC(=O)CCn1c2c(c3ccccc31)CCCC2`, the inhibition is 54.1% (active) in experiment [1]; 43.4% (active) in [2]; 51.3% (active) in experiment [3]; 37% (active) in experiment [4]; 1.39% in experiment [9]; 39.1% in experiment [10].
Consider `Clc1ccccc1C1=Nn2c(nnc2-c2ccncc2)SC1`, for which the inhibition was 78.3% (active) in [1]; 52.6% (active) in experiment [2]; 73.9% (active) in experiment [3]; 55.2% (active) in experiment [4]; 7.16% in experiment [9]; 46% in experiment [10].
For the compound `Cn1nc(C(F)(F)F)c(C#N)c1N1CCN(c2ccccc2)CC1`, the inhibition in experiment [1] is 56.3% (active); in experiment [2], 31.5% (active); in experiment [3], 35.6%; in [4], 19.3%; in experiment [9], 4.83%; in experiment [10], 27.6%.
Take `CNc1ncnc(Sc2nc(N)nc3nc[nH]c23)c1[N+](=O)[O-]`: the inhibition was 47.1% (active) in [1]; 20.2% in [2]; 26.8% in experiment [3]; 14.4% in [4]; 52.6% (active) in experiment [6]; 25.1% in experiment [7].
For the compound `C=CCn1c(C)cc(C2=NNC(=NC(C)(C)C)SC2)c1C`, the inhibition is 28.8% in experiment [1]; 33.7% (active) in experiment [2]; -25.9% in experiment [3]; -16.9% in experiment [4]; 17.8% in experiment [9]; 63% (active) in experiment [10].
